KB-V1 MDR tox: KB-V1 MDR subline cytotoxicity | 3.4% of 400,000 active | KB-V1 MDR cells viability, CellTiter-Glo, 72 h | Potency, µM (top dose mostly 46.1 µM), actives largely listed as cytotoxic | AID 1347076; further: on the % scale 0 is the no-effect control and ±100 the full control effect; nearly all actives have a fitted effect of over 60% in size
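Cells of the MDR subline KB-V1 are plated, dosed with compound at multiple concentrations, and incubated 72 h at 37 degrees C; CellTiter-Glo is then added and luminescence read after 10 min.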
SW480 rerep: DNA re-replication induction in SW480 cells; SW480 DNA re-replication, Hoechst DNA content imaging, 48 h; Potency, µM (top dose mostly 46.1 µM), for inactives: at the highest dose re-replication activation, hits mostly activators; 1.8% of 340,000 active; AID 624297; further: % of control where 0% means no effect; nearly all actives have a fitted effect of over 55% in size
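SW480 cells exposed to compounds for 48 hr at 37 C, 5% CO2, then Hoechst-stained 40 min. Nuclear DNA content imaged by fluorescence scanning (405 nm excitation, 500-530 nm emission); re-replication scored as increased high-intensity nuclei.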
PINK1 modulator: changes PINK1 expression; Potency, µM (titrated, usually from 76.6 µM), inactives show at the highest dose activation (PINK1 increase), hits mostly activators; PINK1 immunofluorescence, high-content cytometry, 24 h; 0.2% of 410,000 active; AID 624263; active means well fitted activation curve with a large enough effect; inconclusive means small, poorly fitted or top-dose-only effect; cell line not stated here; further: % of control where 0% means no effect; nearly all actives have a fitted effect of over 65% in size
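Stable cell line, 250 cells/well, 12 h attachment; compounds pinned at 5 concentrations, 24 h; CCCP control. Fixed with nuclear dye, primary antibodies 12 h at 10 degrees C, secondary plus cell stain; laser-scanning cytometer read.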
KB-3-1 tox: kills parental KB-3-1 adenocarcinoma cells | AID 1347075 | 1.4% of 400,000 active | KB-3-1 viability, CellTiter-Glo ATP luminescence, 72 h | Potency, µM (series often up to 46.1 µM), usual class: cytotoxic; further: on the % scale 0 is the no-effect control and ±100 the full control effect; nearly all actives have a fitted effect of over 60% in size
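Screening of KB-3-1 cells (DMEM, 10% FBS, phenol-red free) ran from lowest to highest compound concentration; after 72 h at 37 °C viability was read luminescently and curves fitted.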
MCF10A rereplic: inducers of DNA re-replication in MCF 10A breast cells | MCF 10A DNA re-replication, Hoechst nuclear intensity, 48 h | Potency, µM (series often up to 46.1 µM), for the others: at the top dose activity, positive = re-replication, actives largely listed as activators | AID 624296 | 2.9% of 350,000 active; further: % of control where 0% means no effect; nearly all actives have a fitted effect of over 50% in size
An asterisk follows results filed as active; i = inactive; ? = inconclusive; . = no result shown; [ ] = dose if it differs, or a comment. Shown are actives, neighbours in structure and some others; about 6.7% of the full set was active somewhere. Unless noted, the call rests on the fitted dose curve; in most records, active means well fitted curve in the direction sought with a large enough effect; inconclusive means small, poorly fitted or top-dose-only effect, or another doubt; inactive means no such curve, though single readings can be large; an effect the other way counts as inactive or inconclusive. Potency means the concentration at half of the fitted maximal effect.

SMILES	KB-V1 MDR tox	SW480 rerep	PINK1 modulator	KB-3-1 tox	MCF10A rereplic
COc1ccc(-c2csc(NC(=S)NC(=O)/C=C/c3ccccc3)n2)cc1Br	12µM*	-4%	13%	?	19%
CCc1nn(C(C)C(=O)N2CCN(c3cccc(C(F)(F)F)c3)CC2)c(=O)c2cc3occc3n12 (stereo not drawn)	8.2µM*	.	0%	13µM*	.
Cc1nn(C)c(C)c1NS(=O)(=O)c1ccc(N2CCCC2=O)cc1	?	63%	4%	?	?
CCOc1ccccc1NC(=O)CSc1nnnn1-c1ccccc1	9.2µM*	-1%	1%	i	-4%
CN(c1ccccc1)S(=O)(=O)c1ccc(Cl)c(C(=O)Nc2ccc(-c3nc4ccccc4[nH]3)cc2)c1	?	?	11µM*	?	11%
CCCn1c(=S)[nH]c2cc(C(=O)N3CCN(C4CCCCC4)CC3)ccc2c1=O	i	-18%	0%	?	2%
CSCC[C@H](NC(=O)N1CCn2c1nc1ccccc12)C(=O)NCc1ccco1	?	-4%	1%	i	2%
NC(=O)c1sc2nc3c(c(-c4ccco4)c2c1N)CCC3	?	7%	.	i	-15%
COc1ccc2c(c1)OC/C(=C/c1ccc(OC)c(OC)c1)C2=O	.	.	-2%	.	.
O=C(CN(Cc1ccccc1)S(=O)(=O)c1ccccc1)N/N=C/c1ccccc1[N+](=O)[O-]	23µM*	2%	3%[38.3 µM]	i	14%
CC/C(C)=N/NC(=O)c1[nH]c2ccc(C)cc2c1-c1ccccc1	i	?	4%	i	12µM*
CCc1ccc(-c2nn(CC(=O)NC3CCCC3)c3c2cnc2ccc(C)cc23)cc1	i	.	0%	i	.
Cc1ccc(-c2cc(-c3ccco3)c3c(N)c(C(=O)NN)oc3n2)cc1	i	21µM*	2%	?	7.3µM*
CCN(C)C1CN(Cc2cn(Cc3cccc(Cl)c3)nn2)S(=O)(=O)C1 (stereo not drawn)	i	.	0%	i	.
C/C(=N\NC(=O)c1cccc(F)c1)c1ccc(Br)s1	?	9.2µM*	?	i	?
O=C(N[C@@H](Cc1ccccc1)C(=O)NC1CCCCC1)c1ccco1	13µM*	0%	1%	i	15%
Cc1nc2ccc(S(=O)(=O)Nc3ccccc3C)cc2s1	18µM*	?	6%[38.3 µM]	?	?
COC(=O)c1ccc(C(=O)OC)c(NC(=O)Oc2ccccc2)c1	i	11%	5%	i	-4%
COc1ccccc1N1CCN(C2CCN(C(=O)c3ccc(F)cc3)CC2)CC1	i	1%	0%	i	1%
N#Cc1c(-c2ccc(Cl)cc2)n(O)c2ccccc12	3.7µM*	8.2µM*	35µM*	7.3µM*	3.7µM*
O=C(NC(=S)Nc1ccccn1)c1cc(-c2ccccc2)nc2ccccc12	16µM*	?	-2%	i	8%
CCOC(=O)N1CCN(C(=S)NC(=O)c2cc(Br)ccc2Cl)CC1	i	-4%	2%	i	4%
CCCCNc1c(-c2cccc(-c3ccc(OC)cc3)c2)nc2cc(C)ccn12	?	?	?	?	23µM*
COc1ccc(NC(=O)c2cccc(S(=O)(=O)N3CCc4ccccc43)c2)cn1	13µM*	-2%	4%	i	14%
C=CC[n+]1cccc2cccc(O)c21	i	.	.	i	.
SMILES	KB-V1 MDR tox	SW480 rerep	PINK1 modulator	KB-3-1 tox	MCF10A rereplic
CCOC(=O)N1CCC(n2c(SCC(=O)N3CCC(C)CC3)nc3ccccc3c2=O)CC1	21µM*	12%	0%	?	?
c1ccc(-c2nnnc3ccccc23)cc1	i	-10%	2%	i	-1%
COc1ccc(C2C3=C(CCCC3=O)Nc3ccc4ncccc4c32)cc1OC (stereo not drawn)	i	0%	4%	i	7%
CCN(CC(=O)Nc1cccc(OC)c1)C(=O)c1cccc(S(=O)(=O)N2CCc3ccccc32)c1	18µM*	1%	3%	?	16%
Cc1ccc(S(=O)(=O)N(CCC(=O)NCc2ccc(S(N)(=O)=O)cc2)c2ccccc2)cc1	?	?	-1%	i	-2%
CC(=O)Nc1ccc(S(=O)(=O)N(C)CC(=O)OCC(=O)N2CCCC2=O)cc1	?	-6%	2%	i	?
O=C(CCc1ccccc1)NNC(=S)NC(=O)c1ccccc1	?	3.7µM*	-3%[38.3 µM]	i	3.3µM*
N#CC1=C(N)Oc2cc3ccccc3cc2C1c1cccs1 (stereo not drawn)	i	?	6%	10µM*	?
CCOC(=O)c1c(Nc2ccc(C)cc2)nnc(-c2ccccc2)c1-c1ccccc1	23µM*	.	-1%	i	.
O=C(c1ccccc1)N1CCN(C(=O)c2ccccc2)c2ccccc21	i	?	-1%	?	?
Cc1cccc(-n2cnc3cc(C(=O)NCc4ccccc4Cl)ccc32)c1	?	.	7%	?	.
C=CCn1c(-c2ccc(S(=O)(=O)N3CCOCC3)cc2)csc1=Nc1ccccc1	i	-5%	-2%	?	?
O=C(CSc1nncn1-c1ccccc1F)NC1CCCCC1	21µM*	-3%	1%	i	-2%
CCN(CC)c1c(C)nc2ccc(C(=O)Nc3cc(-c4ccccc4)ccc3OC)cn12	?	.	14%	i	.
COc1ccc(NC(=O)c2ccc3[nH]c(C)c(C)c3c2)c(OC)c1	i	5%	4%	i	18%
O=C(Oc1cccc2cccnc12)c1ccc2c(c1)OCCO2	?	10µM*	0%	i	3.3µM*
COc1ccc(OC)c(NS(=O)(=O)c2ccc(-c3cc(C)no3)s2)c1	?	.	3%	4.6µM*	.
COc1cccc2cc(C(=O)C3=C(O)C(=O)N(CCN(C)C)C3c3ccc(F)cc3)oc12 (stereo not drawn)	i	8.2µM*	3%[38.3 µM]	i	5.8µM*
Cc1cccc(NC(=S)NC2CCCCCC2)c1C	18µM*	0%	-1%	i	11%
Cc1cccc(NC(=O)CN2CCN(C(=O)CNC(=O)c3ccc(-c4ccccc4)cc3)CC2)c1C	?	.	5%	i	.
Cc1ccc(C(C(=O)NC2CCCC2)N(C(=O)CCC(=O)Nc2cc(C)on2)c2ccccc2)cc1 (stereo not drawn)	i	-1%	7%	i	0%
CC(=O)/C=C/n1c(=S)oc2ccccc21	16µM*	4%	23%	?	3.3µM*
CCOC(=O)c1cc(-c2ccc(F)cc2)n(CCC(=O)NCCc2ccc(C)cc2)c1C	i	.	0%	i	.
COc1ccc(-c2sc3cc(OC)c(OC)cc3c2C#CC(C)(C)O)cc1	i	-1%	4%	i	?
Cc1onc(C(=O)Nc2cccc(C(F)(F)F)c2)c1[N+](=O)[O-]	i	13%	0%	i	?
O=C(COC(=O)c1c2c(nc3ccccc13)/C(=C\c1ccco1)CC2)NC1CCCC1	.	6.5µM*	2%	.	?
